HT1080-NT tox = qHTS for induction of synthetic lethality in tumor cells producing 2HG: qHTS for the HT-1080-NT fibrosarcoma cell line. HT-1080-NT fibrosarcoma viability, CellTiter-Glo ATP luminescence, 48 h. Potency, µM (series often up to 46.1 µM), for the others: at the top dose activity, negative = less viability, actives largely listed as cytotoxic. 1.6% of 360,000 active. AID 686970, 2013;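 also: NT is the 2HG producing partner of a matched IDH1 knockdown line; 0% = DMSO-treated cells and -100% = media-only wells without cells; nearly all actives have a fitted effect of over 55% in size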
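Viability by CellTiter-Glo luminescence after 48 h compound exposure at 37C of HT-1080-NT cells (750/well, RPMI, 5% FBS). % activity scaled between DMSO wells and medium-only wells, then curve-fitted and categorized by curve class.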
KB-V1 MDR tox = qHTS assay for MDR1-selective chemotherapeutics: Primary screen using the drug-selected MDR subline cells KB-V1; KB-V1 MDR cells viability, CellTiter-Glo, 72 h; Potency, µM (series often up to 46.1 µM), actives largely listed as cytotoxic; 3.4% of 400,000 active; AID 1347076, 2019; also: % is scaled to controls: 0 for no effect and ±100 for the full control effect; nearly all actives have a fitted effect of over 60% in size
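Readout: CellTiter-Glo luminescence, 10 min after addition. Cells: KB-V1 MDR subline, 72 h at 37 degrees C with compound. Analysis: corrected, normalized data fitted to concentration-effect curves.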
SW480 rerep = A quantitative high throughput screen for small molecules that induce DNA re-replication in SW480 colon adenocarcinoma cells; SW480 DNA re-replication, Hoechst DNA content imaging, 48 h; Potency, µM (highest dose often 46.1 µM), without a hit: top-dose re-replication activation, actives largely listed as activators; 1.8% of 340,000 active; also: % of control where 0% means no effect; nearly all actives have a fitted effect of over 55% in size
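Per well, 250 cells were exposed to pinned compound for 48 hr. Nuclear DNA was visualised with Hoechst (40 min, 37 C) and total object intensity recorded by fluorescence scanning.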
HT1080 IDH1KD tx = qHTS for induction of synthetic lethality in tumor cells producing 2HG: qHTS for the HT-1080-IDH1KD cell line | Potency, µM (titrated, usually from 46.1 µM), for the others: at the top dose activity, negative = toxicity, most hits filed as cytotoxic | 2% of 360,000 active | HT-1080 IDH1 knockdown viability, ATP luminescence, 48 h;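 also: 0% = DMSO wells and -100% = cell-free medium wells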
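Luminescent ATP read-out (CellTiter-Glo, 10 min at room temperature) after 48 h compound exposure at 37 °C gave viability of IDH1-knockdown HT-1080 cells. Activity was normalised to DMSO and cell-free wells, then fitted as concentration-response curves.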
KB-3-1 cytotox = qHTS assay for MDR1-selective chemotherapeutics: Primary screen using the parental adenocarcinoma cell KB-3-1; KB-3-1 viability, CellTiter-Glo ATP luminescence, 72 h; Potency, µM (highest dose often 46.1 µM), hits mostly cytotoxic; 1.4% of 400,000 active; AID 1347075, 2019; also: % is scaled to controls: 0 for no effect and ±100 for the full control effect; nearly all actives have a fitted effect of over 60% in size
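Cytotoxicity measured as CellTiter-Glo luminescence after 72 h at 37 C. Compound titrations were pinned onto drug-naive KB-3-1 parental adenocarcinoma cells grown in DMEM with 10% FBS, and normalized data fitted to concentration-response curves.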
MCF10A rereplic = A quantitative high throughput screen for small molecules that induce DNA re-replication in MCF 10a normal breast cells. 2.9% of 350,000 active. MCF 10A DNA re-replication, Hoechst nuclear intensity, 48 h. AID 624296, 2012. Potency, µM (highest dose often 46.1 µM), inactives show top-dose activity, positive = re-replication, hits mostly activators; also: % of control where 0% means no effect; nearly all actives have a fitted effect of over 50% in size
Numbers without * were called inactive; i = inactive; ? = inconclusive; . = not tested or not shown; [ ] = another dose, or the depositor's remark. Sampled rows, rich in hits. Any-hit rate of the full collection: about 8%. Calls follow the shape of the dose curve; as a rule, active = well fitted curve in the direction sought with a large enough effect; inconclusive = small, poorly fitted or top-dose-only effect, or another doubt; inactive = no such curve, though single readings can be large; an effect the other way counts as inactive or inconclusive. Potency is read from the fitted curve at half-maximal effect.

SMILES | HT1080-NT tox | KB-V1 MDR tox | SW480 rerep | HT1080 IDH1KD tx | KB-3-1 cytotox | MCF10A rereplic
COc1cc(OC)c(OC)cc1/C=C/c1cc[n+](C)c2ccccc12 | . | i | . | . | 15µM* | .
Cc1ccc(-c2csc3nc[nH]c(=O)c23)cc1 | ? | i | -57% | 13% | i | 0%
Cc1ccc(N2C(=O)C3C4C=CC(CNC(=S)Nc5cccc(Cl)c5)(O4)C3C2=O)cc1 (stereo not drawn) | -3% | 12µM* | ? | -4% | i | 20%
Cc1[nH]n(-c2ccc(Br)cc2)c(=O)c1C=Nc1ccc(S(=O)(=O)Nc2nccs2)cc1 | -28% | ? | -6% | -20% | i | -1%
FC(F)(F)c1cc(-c2ccccc2)nc2cc(-c3ccccc3)nn12 | . | i | . | . | i | .
COc1ccc(-c2ccc(=O)n(CC(=O)NCCc3ccccc3)n2)cc1 | . | i | . | . | i | .
CN(C)c1ccc(CNC(=O)Cn2ccc3cc(S(=O)(=O)N4CCCCCC4)ccc32)cc1 | . | i | . | . | i | .
CCc1cc(C(=O)N2CCc3c([nH]c4ccccc34)C2c2ccc(OC)cc2F)no1 (stereo not drawn) | ? | ? | ? | -30% | 5.8µM* | ?
CCOC(=O)C1CCCN(C(=S)Nc2ccc(C)cc2C)C1 (stereo not drawn) | 0% | 15µM* | 1% | 10% | i | 0%
CCCC12CN3CC(C)(CN(C1)C3c1cn(CC)c3ccccc13)C2=O (stereo not drawn) | . | i | . | . | i | .
CC(C)C[C@H](NC(=O)OC(C)(C)C)c1nnc(SCc2ccccc2)o1 | -8% | ? | 2.6µM* | -22% | i | 430%[0.0737 µM]
CCc1ccc(OCC2c3cc(OC)c(OC)cc3CCN2C(=O)Cc2ccc(OC)c(OC)c2)cc1 (stereo not drawn) | . | i | . | . | i | .
O=C(COc1ccccc1)N1CCN(c2nnc(-c3ccccc3)c3ccccc23)CC1 | ? | 4.1µM* | -1% | -23% | ? | 9%
COCCn1c(C)cc(C(=O)CSc2nc3ccccc3c(=O)n2Cc2ccco2)c1C | -2% | 0.65µM* | -2% | -2% | ? | 1%
O=C1OCCN1C(=O)[C@H]1[C@H](c2ccccc2)C(c2cccc(Cl)c2)=NN1c1ccccc1 | -13% | i | 18µM* | -15% | i | ?
CC[C@@H](C)[C@H](NC(=O)OC(C)(C)C)c1nnc(S(=O)(=O)Cc2cc(C)ccc2C)o1 | 16µM* | ? | 13% | 10µM* | i | 4.1µM*
COc1ccccc1C(=O)NCCC(=O)NC1CCCCCC1 | 3% | i | ? | 4% | i | 12%
Cc1ccc(C(=O)N2c3ccccc3N(Cc3ccccc3)C(=O)C2(C)C)cc1 | -30% | 6.5µM* | ? | ? | i | 4%
COc1cccc(CNc2nc3cc(-c4ccccc4)sc3c(=O)n2C)c1OC | ? | i | . | ? | 23µM* | .
Cc1ccccc1NC(=O)c1ccc(CN(c2ccccc2)S(=O)(=O)c2ccccc2)cc1 | -9% | 10µM* | 10% | -17% | i | 6%
Cc1cccc(CNC(=O)C(=O)Nc2ccccc2C)c1 | . | i | . | . | i | .
Nc1ccccc1O | 21µM* | i | ? | 18µM* | i | ?
COc1ccc(Nc2cc(C)nc3ccccc23)cc1 | -24% | i | -7% | 11µM* | i | 5%
CC(C)C[C@H]1COc2cc(N3CCC[C@@H]3CO)ccc2S(=O)(=O)N1 | 1% | ? | . | 0% | i | .
